# Many of the other results were omitted from the sample, so hits are more common in it than they were.
# Pf Dd2 growth – qHTS Primary assay for Inhibitors of Plasmodium falciparum Dd2 growth in vitro. P. falciparum Dd2 growth, SYBR Green, 72 h. Potency, µM (top dose mostly 28.9 µM), without a hit: top-dose activity, negative = inhibition, usual class: inhibitors. hit rate 4.3% among 120,000; active = well fitted inhibition curve with a large enough effect;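 also: plate controls were DMSO vehicle for no effect and reference drug for full effect; nearly all actives have a fitted effect of over 65% in size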
#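 Infected erythrocytes (Dd2, 0.3% parasitemia, 2.5% hematocrit final) are added to compound in RPMI-1640/Albumax II medium, grown 72 h at 37C in low oxygen, then lysed with saponin/Triton-X containing SYBR Green and read by fluorescence.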
# Numbers without * were called inactive; i = inactive; ! = a repeat was not active; [ ] = another dose, or the depositor's remark. Potency is read from the fitted curve at half-maximal effect.
SMILES,Pf Dd2 growth
CC(=O)N1CCN(S(C)(=O)=O)C[C@@H]1C(=O)N[C@H](Cc1c[nH]c2ccccc12)C(N)=O,i
COc1ccc(C(=O)N2CCC(Cc3nc(-c4ccc(F)cc4)no3)CC2)cc1F,-20.2%
CN1C(=O)c2cccn2CC1CNC(=O)c1n[nH]c(=O)c2ccccc12 (stereo not drawn),16.0%
Cc1cc(C)cc(Oc2coc3c(CN4CCN(C)CC4)c(O)ccc3c2=O)c1,i
Cc1ccc(Cl)cc1N1CCN(S(=O)(=O)c2cc(Br)cc3c2N(C(=O)C2CC2)CC3)CC1,9.2%
Cc1ccc(-c2cccc(CN3CCCC(c4nc5ccc(F)cc5c(=O)[nH]4)C3)c2)c(C)c1 (stereo not drawn),12.6µM*!
CCC(=O)N1CCc2cc(Br)cc(S(=O)(=O)CCC(=O)Nc3ccc(Cl)cc3)c21,5.01µM*
COC(=O)CC1CCN(C(=O)C2CC(=O)N(c3n[nH]c4ccccc34)C2)CC1 (stereo not drawn),-6.3%
Cc1ccc(CN(Cc2cccn2-c2nnc(N3CCCC3=O)s2)C(=O)Nc2cc(C)cc(C)c2)cc1,3.16µM*
CCC1=C(c2ccc(C)cc2)S(=O)(=O)N=C1N1CCC(C(=O)NCCc2ccc(Cl)cc2)CC1,8.91µM*
O=C(Cc1ccc(N(Cc2ccc(F)cc2)C(=O)c2ccco2)cc1)NCCc1ccccc1,-2.7%
CCNC(=O)N[C@H]1[C@H](O)[C@@H](N2CCN(c3ccccc3OC)CC2)[C@@H]2OC[C@H]1O2,14.0%[44.1 µM]
Cc1ccccc1-c1nc2cc3c(cc2cc1CN1CCC[C@H]1CO)OCO3,-13.6%
CN(Cc1ccccc1)C(=O)[C@H]1O[C@H](CCN2CCN(Cc3ccccc3)CC2)CC[C@@H]1O,4.47µM*
COc1ccc(N2CCN(c3nc(C(=O)NCc4ccc(C)cc4)cs3)CC2)cc1,-9.9%
O=C(COc1ccccc1)N1CCC2(CC1)OCCN(CCc1ccccc1)C2=O,-23.4%[44.1 µM]
COc1ccc(CC(=O)NC2CCc3nnc(C)n3CC2)cc1Cl (stereo not drawn),13.3%
COc1cccc(C(=O)NC(C(=O)N2CCCCC2)C2CCN(C(=O)c3cccs3)CC2)c1 (stereo not drawn),-8.7%
CCc1noc([C@@H]2CC(F)(F)CN2C(=O)Cc2ccccc2F)n1,37.8%
COc1cc(OC)c(NC(=O)Cn2ccn3nc(-c4ccc(F)cc4)c(CO)c3c2=O)cc1Cl,81.7%
O=C(c1ccccc1)N1Cc2ccccc2CC2(CCN(CC3CCNC3)C2)C1 (stereo not drawn),2.7%
COc1ccc(CN2CCCC(c3nn(-c4ccccc4)c(=O)[nH]3)C2)cc1 (stereo not drawn),-16.6%
CNC(=O)[C@@H]1C[C@@H](N)CN1C(=O)c1cnc(-c2ccccc2)nc1C,-1.1%
Cc1cc(=O)n(CC(=O)Nc2cc(F)ccc2F)c(-c2ccc(F)cc2)n1,i
COc1cccc(C2C(C(=O)Nc3ccccc3)=C(C)Nc3nc(-c4ccccc4)nn32)c1 (stereo not drawn),-27.6%
SMILES,Pf Dd2 growth
O=C(c1ccco1)N1CCC(Nc2cccnc2)C1 (stereo not drawn),50.0%[5.79 µM]
COc1ccc(N2CCN(c3nc(C(=O)NCc4cccc(C)c4)cs3)CC2)cc1,3.16µM*
COCCN1C(=O)CCc2cc(NC(=O)c3ccc(C)cc3C)ccc21,i
C[C@@H]1CN(C(=O)c2cccc(OCC(N)=O)c2)C[C@]1(C)O,-14.3%
O=C(Cn1nc2c(cc1=O)CCCCC2)Nc1cccnc1,-10.8%
COc1ccc(C(=O)N2CCC3(CC2)NC(=O)N(c2ccccc2)N3)cn1,-0.4%
O=c1[nH]nc2n1CCC(NS(=O)(=O)Cc1ccccc1F)CC2 (stereo not drawn),20.6%
Cc1cccc(NC(=O)C[C@H]2NC(=O)c3ccccc3NC2=O)n1,i
N#Cc1ccccc1CN1CCNc2nc(COc3ccccc3)n(Cc3ccccc3)c2C1=O,i
C[C@@H]1CN(C(=O)c2ccc(-c3cnco3)cc2)CC[C@]1(C)O,9.9%
CN(C)c1cccc(-c2nc(C3CC(=O)N(c4ccc(F)cc4)C3)no2)c1 (stereo not drawn),35.3%
CCn1cc(S(=O)(=O)c2cc(C)cc(C)c2)c(=O)c2cc(F)c(N3CCOCC3)cc21,20.3%
COc1cccc(CN2C(=O)OC3(CCN(Cc4ccc(F)cc4)CC3)C2(C)c2cccnc2)c1 (stereo not drawn),0.794µM*
Cc1cn2nc(C(=O)NCCc3ccccc3)cc2c(=O)[nH]1,-0.1%
Cn1nccc1C(=O)N[C@@H]1CN(c2ncccn2)C[C@H]1CO,2.51µM*
CS(=O)(=O)N1CCc2ccc(C(=O)NCc3ccc(N4CCOCC4)cc3)cc21,i
O=C(Cn1ccn2nc3c(c2c1=O)CCCCC3)Nc1cc(F)ccc1F,7.2%
Cc1cc(C)cc(N2C(=O)CCSC23C(=O)N(Cc2ccccc2)c2ccccc23)c1 (stereo not drawn),i
COc1ccc(C(=O)Nc2nc3c(s2)CCCC3)cc1Cl,-24.6%
COCc1cc(=O)n(CC(=O)Nc2ccc(C)c(C)c2)c(N2CCOCC2)n1,i
COCC1CN(C2CCC2)CC12CCN(C(=O)C(C)C)CC2 (stereo not drawn),-11.0%
COc1cccc(-c2nc(SCC(=O)Nc3ccc4c(c3)OCCO4)c(-c3ccccc3)[nH]2)c1,-27.9%
CCOC(=O)c1c(NC(=O)CSc2cn(CCNC(=O)c3ccc(OCC)cc3)c3ccccc23)sc2c1CCC2,i
N#Cc1cccc(C(=O)N2CCNc3cnc(Nc4cccc(F)c4)nc3C2)c1,i

# Compound activity: PubChem, National Center for Advancing Translational Sciences (NCATS)
